Assay outcomes from PubChem BioAssay.
Shown are actives, neighbours in structure and some others; about 3.2% of the full set was active somewhere.
Rce1 inh – yeast Ras-converting enzyme inhibition; Q03530; yeast membranes, quenched prenylated peptide cleavage fluorescence; calls only; hit rate 0.27% among 290,000; AID 2563;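 active means fall in fluorescence gain of 50% or more versus controls, with final raw signal at or below 3038400; inconclusive means same 50% fall but final raw signal above 3038400; inactive means fall in fluorescence gain under 50%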;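 further: plate controls were neutral control wells for no effect and wells lacking membranes for full effect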
Kir21 inh – inhibitors of mouse Kir2.1 inward-rectifier potassium channel. P35561. HEK293-Kir2.1, FluxOR thallium flux fluorescence; hits give low values. B-score at 10 µM. hit rate 0.85% among 310,000. AID 1672;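 active means fluorescence ratio B-score at or below minus 3 SD of library scores, with starting-brightness B-score within 2 SD, cut at about -4.2 in these data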;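 further: channel flux triggered by added potassium and thallium sulfate stimulus; B-score of peak minus minimum fluorescence over baseline after thallium stimulus; more negative B-score means stronger Kir2.1 block with less thallium influx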
CHT inh – inhibits the human high affinity choline transporter | Q9GZV3 | CHT-expressing cells, membrane potential dye, choline response; hits give low values | hit rate 0.86% among 310,000 | B-score at 10 µM;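 active means B-score over 3 SD under the library average, and starting fluorescence ratio not unusually high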;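 further: choline stimulus applied at its EC90 after an EC20 pre-addition; B-score computed on integrated fluorescence ratio after choline addition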
TMEM16A inh – mouse TMEM16A channel inhibition, primary screen; Q8BHY3; HEK293 TMEM16A/YFP iodide influx fluorescence, ionomycin; normalized B-score (activity score, 25-100; higher = stronger inhibition) at 10 µM; hit rate 1.2% among 310,000; AID 588511;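 active means ratio plate-corrected score three or more library SD toward inhibition, starting fluorescence score within five deviations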;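 further: score derived from kinetic fluorescence span divided by baseline fluorescence per well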
Target sequence (Q8BHY3 whole entry, looked up): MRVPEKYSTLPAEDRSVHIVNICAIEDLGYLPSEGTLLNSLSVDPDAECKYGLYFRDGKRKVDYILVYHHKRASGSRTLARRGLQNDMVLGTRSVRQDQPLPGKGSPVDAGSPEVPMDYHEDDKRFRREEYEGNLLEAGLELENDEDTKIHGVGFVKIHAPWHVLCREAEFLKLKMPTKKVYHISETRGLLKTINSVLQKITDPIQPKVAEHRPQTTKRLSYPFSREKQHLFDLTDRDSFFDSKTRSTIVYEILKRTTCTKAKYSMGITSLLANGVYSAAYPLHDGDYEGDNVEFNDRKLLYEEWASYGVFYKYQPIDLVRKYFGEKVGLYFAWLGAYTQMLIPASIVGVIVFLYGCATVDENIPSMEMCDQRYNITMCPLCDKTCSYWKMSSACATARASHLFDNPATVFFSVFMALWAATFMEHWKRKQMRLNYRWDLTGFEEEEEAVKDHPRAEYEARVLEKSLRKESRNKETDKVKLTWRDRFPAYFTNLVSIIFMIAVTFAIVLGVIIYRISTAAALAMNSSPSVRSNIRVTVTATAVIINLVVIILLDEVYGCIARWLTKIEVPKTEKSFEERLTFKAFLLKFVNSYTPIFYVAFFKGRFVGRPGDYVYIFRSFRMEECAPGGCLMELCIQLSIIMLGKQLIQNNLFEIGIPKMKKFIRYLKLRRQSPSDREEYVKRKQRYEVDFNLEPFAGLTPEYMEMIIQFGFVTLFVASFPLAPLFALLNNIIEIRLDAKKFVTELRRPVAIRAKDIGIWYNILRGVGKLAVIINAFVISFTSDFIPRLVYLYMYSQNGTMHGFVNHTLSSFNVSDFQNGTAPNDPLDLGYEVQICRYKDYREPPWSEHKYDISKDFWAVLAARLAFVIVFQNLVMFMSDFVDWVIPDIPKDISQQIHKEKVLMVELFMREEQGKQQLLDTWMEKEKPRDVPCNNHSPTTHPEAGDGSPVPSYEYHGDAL
CHT PAM – human CHT allosteric activation; CHT-expressing cells, membrane potential dye, choline EC20; hits give high values; LV-AA mutant CHT in HEK293 cells; Q9GZV3; B-score at 10 µM; hit rate 0.49% among 310,000; AID 488977;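 active means initial fluorescence not abnormally high and integrated response B-score, plate-corrected, over 3 SD above library mean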
ANO1 activ – activates or potentiates the mouse TMEM16A chloride channel; Q8BHY3; HEK293 TMEM16A/YFP-H148Q/I152L, iodide quench fluorescence; hits give low values; B-score at 10 µM; hit rate 0.3% among 340,000; AID 623877;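 active means fluorescence-ratio B-score plate-corrected deviation score at least 3 library SD below zero, with starting fluorescence score within 5 deviations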;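 further: channel opened by trigger with iodide after compound preincubation; score built on the fluorescence ratio of max minus min over baseline; more negative score means more quench and so TMEM16A activation or potentiation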
CHT inh conf – confirmation of human choline transporter CHT inhibitors. shares compounds with CHT inh. CHT-expressing cells, choline membrane potential dye; LV-to-AA substituted CHT, HEK293 cells. CHT activity remaining % of control (hits give low values), % at 10 µM. hit rate 70% among 2,400;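 active means choline transporter activity left, mean of duplicates at 10 µM, below buffer-only control mean minus 3 SD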;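 further: depolarization triggered by choline at its EC90 following an EC20 pre-addition; 0% = hemicholinium-3 full block and 100% = buffer-only control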
HEK293 MPD ctr – activity in parental HEK293 cells lacking CHT. shares compounds with CHT inh. membrane potential dye, choline response; active = decrease or increase beyond buffer ±3SD. membrane potential ratio readout (active if shifted either direction beyond buffer ±3SD; no single direction) at 10 µM. hit rate 4% among 2,400. AID 493222;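 further: parental cells lack the transporter so any hit is non-specific; ratio is peak minus trough fluorescence over baseline after EC90 choline challenge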
The depositor's hits bear a star; i = inactive; u = inconclusive; x = no result given.

SMILES	Rce1 inh	Kir21 inh	CHT inh	TMEM16A inh	CHT PAM	ANO1 activ	CHT inh conf	HEK293 MPD ctr
CCOC(=O)c1sc2nccc(N(C)C)c2c1N=CNOCc1ccccc1	i	x	i	i	i	i	x	x
CC1CCCN(S(=O)(=O)c2ccc(NC(=O)[C@@H]3CCCN3C(=O)c3cccs3)cc2)C1 (some centres not stated)	x	x	x	x	x	i	x	x
CCOC(=O)C1=C(C)N=c2s/c(=C/c3cccc([N+](=O)[O-])c3O)c(=O)n2C1c1cc(OC)c(OC)c(OC)c1 (configuration not stated)	i	-0.33	-9.8*	i	i	i	28%*	i
Cn1c(-c2sccc2OCc2ccc(Cl)cc2Cl)n[nH]c1=S	x	-5.5*	-5.6*	i	i	i	i	i
CC(=O)N1CCN(S(=O)(=O)c2cccc(C(=O)Nc3ccccc3N3CCCC3)c2)CC1	i	-0.25	i	i	i	i	x	x
COc1ccc(-n2ccnc2SCC(=O)NO)cc1	i	0.19	-5.3*	i	i	i	i	i
Cc1ccc(N=CC2=C(O)CC(C)(C)CC2=O)nc1	i	-0.19	i	i	i	i	x	x
COc1ccccc1NS(=O)(=O)c1cc(C(=O)NCC(c2ccco2)N2CCCCC2)ccc1C (configuration not stated)	i	0.14	-12*	i	i	i	11%*	i
c1ccc2c(c1)NC1(CCCCCC1)n1c-2nc2ccccc21	u	0.2	i	i	i	i	x	x
CCN(Cc1ccccc1)C(c1ccncc1)c1nnnn1C(C)(C)C (configuration not stated)	x	-0.25	i	i	i	i	x	x
CN1C(=O)CC(c2ccccc2)CC1=O	i	-1.4	-13*	i	i	i	i	i
COC(=O)CN(C)C(=O)c1ccc(OC)c(OC2CCN(C(C)C)CC2)c1	i	0.47	i	i	i	i	x	x
CCOC(=O)C1CCN(C(=O)COc2ccc(Br)cc2Br)CC1	i	-2	i	i	i	i	x	x
CC(NC(=O)NC1CCCCC1)c1ccc2c(c1)OCO2 (configuration not stated)	x	0.17	-6.7*	i	i	i	66%*	i
COc1ccccc1C(CNC(=O)c1cccc(NS(=O)(=O)c2ccc(C)c(F)c2)c1)N1CCCC1 (configuration not stated)	i	-0.39	-5.6*	i	i	i	15%*	i
O=[N+]([O-])c1ccc(CSc2nnc3ccccn23)cc1	i	0.51	-13*	i	i	i	8.8%*	i
Cc1cc2n(n1)C(c1cn(-c3ccccc3)nc1C)Nc1ccccc1-2 (configuration not stated)	i	0	i	i	i	i	x	x
COc1ccccc1C(C)NCC(=O)Nc1ccccc1C(F)(F)F (configuration not stated)	i	-2.7	i	i	i	i	x	x
CN(CCC#N)C(=O)CC(Cc1ccccc1)C1CCOC(C)(C)C1 (configuration not stated)	i	1.7	-6*	i	i	i	i	i
O=Cc1cn(CC(=O)N2CCCCCC2)c2ccccc12	i	-1.3	i	i	i	i	x	x
CCn1cc(C(=O)NCCCN2CCC(C)CC2)c(=O)c2cc(S(=O)(=O)N(C)C3CCCCC3)ccc21	i	0.35	-6.5*	i	i	i	39%*	i
O=C(NNS(=O)(=O)c1ccc(F)cc1)c1ccccc1F	i	-1.2	i	i	i	i	x	x
COc1ccccc1CCNC(=O)c1cccc(S(=O)(=O)NCc2ccccc2)c1	i	-2.5	i	i	i	i	x	x
CCCCn1c(N)c(N(CCC(C)C)C(=O)Cc2ccc(S(=O)(=O)N3CCOCC3)s2)c(=O)[nH]c1=O	i	-0.28	i	i	i	i	x	x
COc1ccccc1C(=O)NC1CCN(C(=S)NCCc2ccccc2)CC1	i	-1.4	-6.3*	i	i	i	50%*	i
SMILES	Rce1 inh	Kir21 inh	CHT inh	TMEM16A inh	CHT PAM	ANO1 activ	CHT inh conf	HEK293 MPD ctr
Cc1cc(C)cc(N(CCC#N)C(=O)COC(=O)C2CCN(S(=O)(=O)c3ccc(C)c(C)c3)CC2)c1	i	1.1	i	i	i	i	x	x
Cc1ccc(-c2csc3ncnc(-n4nnc5ccccc54)c23)cc1	i	-1.6	-7.5*	i	i	i	63%*	i
CCOC(=O)C1=C(C)N=c2s/c(=C\c3ccc(OCC(=O)O)cc3)c(=O)n2C1c1ccccc1 (configuration not stated)	i	1.9	i	i	i	i	x	x
COc1ccc(-c2csc(NC(=O)C3=COCCO3)n2)cc1OC	x	x	x	x	x	i	x	x
Cc1[nH]nc2c1-c1nc3ccccc3nc1C(C)(C)C2	i	-1.8	-5*	25*	i	i	i	i
Cc1ccccc1C(=O)OC(C)CN1CCN(C)CC1 (configuration not stated)	i	-2.1	-6.1*	i	i	i	46%*	i
COc1cccc(OCC(=O)Nc2c3c(nn2-c2ccccc2)CS(=O)(=O)C3)c1	i	-0.25	i	i	i	i	x	x
O=C(OCC1OC(n2ccc(=O)[nH]c2=O)C2OC12)c1ccccc1 (configuration not stated)	x	x	x	x	x	i	x	x
O[C@@H](CNC[C@H](O)c1ccccc1)c1ccccc1	i	-2.5	i	i	i	i	x	x
COCCN(C(=O)CCC(=O)Nc1cc(C)on1)C(C(=O)NC(C)(C)C)c1cccc(OC)c1OC (configuration not stated)	i	2.1	-5.8*	i	i	i	i	i
Cn1ccs/c1=N\C(=O)Nc1cccc(Cl)c1	i	0.56	i	i	i	i	x	x
CC12CCC(C)(c3nc4ccccc4nc31)C2(C)C	i	-1.1	i	i	i	i	x	x
Cc1cn([C@H](C(=O)NCCCCCCCCCCC(=O)N2CCN(C(=O)OC(C)(C)C)CC2)[C@@H](C)O)nn1	x	x	-6.8*	i	i	i	60%*	i
CC(=O)Nc1ccccc1NC(=O)C(F)(F)F	i	0.29	i	i	i	i	x	x
CCC[C@@H](CN[C@@H](CNC)[C@H](C)CC)NCC1CCC(C(C)(C)C)CC1 (some centres not stated)	i	-4.9	i	i	i	i	x	x
O=C(COC(=O)COc1cccc(C(F)(F)F)c1)NC1CCCC1	i	-0.05	i	i	i	i	x	x
